Experimental data: PubChem BioAssay (NCI)
About 83,000 compounds went through this panel and 20% of them were active in at least one assay; those are over-represented in the sample as a whole.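 Treatment: one concentration, 48 hours, 96-well format. Scoring: percent growth, with anything below 10 considered active.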 Active and inactive are the calls of the source.

How the values were obtained:
Assay in all cases: NCI-60 one-dose screen, 48 h (100 = growth as untreated, 0 = no growth, -100 = all killed)
Settings in all cases: 10 µM unless noted
T-47D breast = system: T-47D breast
BT-549 breast = system: BT-549 breast
MDA-MB-435 melanoma = system: MDA-MB-435 melanoma
SW-620 colon = system: SW-620 colon
MCF7 breast = system: MCF7 breast
HCT-116 colon = system: HCT-116 colon
HCC-2998 colon = system: HCC-2998 colon
KM12 colon = system: KM12 colon

Measured: growth

COc1ccc(-c2nc(/C=C3\C(=O)N(C)c4ccccc43)c3ccccn23)cc1
inactive: T-47D breast 76% | BT-549 breast 104% | MDA-MB-435 melanoma 104% | SW-620 colon 84.7% | MCF7 breast 61.9% | HCT-116 colon 56.5% | HCC-2998 colon 102% | KM12 colon 93.7%

Oc1c(CN2CCCC2)cc(CSCc2ccccc2)c2cccnc12
active: T-47D breast -3.02% | MCF7 breast 8.46% | HCT-116 colon 7.5%
inactive: BT-549 breast 28.5% | MDA-MB-435 melanoma 21.2% | SW-620 colon 13.6% | HCC-2998 colon 34.8% | KM12 colon 20.1%

O=C(CCCCCCN1CC(=O)N2[C@H](c3ccc(Cl)cc3)c3[nH]c4ccccc4c3C[C@@H]2C1=O)NO
inactive: T-47D breast 25.9% | BT-549 breast 74.7% | MDA-MB-435 melanoma 43.2% | SW-620 colon 35.4% | MCF7 breast 48% | HCT-116 colon 24.7% | HCC-2998 colon 82.3% | KM12 colon 80.3%

O=S(=O)(NCCCNc1nccc(-c2c(-c3cccc(F)c3)nc3occn23)n1)c1ccc(F)cc1
active: T-47D breast 6.92%
inactive: BT-549 breast 69.4% | MDA-MB-435 melanoma 25.6% | SW-620 colon 67.7% | MCF7 breast 60.1% | HCT-116 colon 34% | HCC-2998 colon 77.3% | KM12 colon 40.4%

CCN1C(=O)N(CC)C2C1NN=c1s/c(=C\c3ccc[nH]3)c(=O)n12 (configuration not stated)
inactive: T-47D breast 31% | BT-549 breast 51.2% | SW-620 colon 16.9% | MCF7 breast 17.6% | HCT-116 colon 17% | HCC-2998 colon 33.1%
active: MDA-MB-435 melanoma -57% | KM12 colon 8.23%

CN(Cc1ccccc1)c1nc(Cl)c(C2CC(c3ccccc3)=NN2c2ccccc2)s1 (configuration not stated)
inactive: T-47D breast 71.9% | BT-549 breast 118% | MDA-MB-435 melanoma 98% | SW-620 colon 101% | MCF7 breast 82.4% | HCT-116 colon 77.7% | HCC-2998 colon 93% | KM12 colon 89.7%

Cc1ccc2c(-n3nc(C#N)c(C#N)c3N)cc(=O)[nH]c2c1
inactive: T-47D breast 77% | BT-549 breast 86.9% | MDA-MB-435 melanoma 107% | SW-620 colon 99.3% | MCF7 breast 85.1% | HCT-116 colon 76% | HCC-2998 colon 139% | KM12 colon 94.8%

c1ccc(CCNc2c3ccccc3nc3ccccc23)cc1
inactive: T-47D breast 48.9% | BT-549 breast 73.6% | MDA-MB-435 melanoma 55.3% | SW-620 colon 28.3% | MCF7 breast 12.2% | HCT-116 colon 16.5% | HCC-2998 colon 41.4% | KM12 colon 57.4%

O=C1c2ccccc2C(=O)c2c1cc1c(c2[N+](=O)[O-])OCO1
active: T-47D breast 4.66% | SW-620 colon 7.14% | MCF7 breast 3.53% | HCT-116 colon 1.94% | HCC-2998 colon -46.4% | KM12 colon 0.869%
inactive: BT-549 breast 15.8% | MDA-MB-435 melanoma 56.3%

N=C(N)c1ccc(-c2ccc(-c3cc(Cl)cc(Cl)c3)s2)nc1
active: SW-620 colon -59.2% | MCF7 breast -47% | HCT-116 colon -73.6% | KM12 colon -75.3%
inactive: T-47D breast 84.2% | BT-549 breast 97.5% | MDA-MB-435 melanoma 44.6% | HCC-2998 colon 28.1%

O=C(CC(=O)Nc1cccc(C(=O)O)c1)Nc1cccc(C(=O)O)c1
inactive: T-47D breast 92.4% | BT-549 breast 98.8% | MDA-MB-435 melanoma 87.4% | SW-620 colon 90% | MCF7 breast 101% | HCT-116 colon 94.3% | HCC-2998 colon 102% | KM12 colon 112%

COc1ccc(C2CC(c3cc(OC)c(OC)c(OC)c3)=NO2)cc1OCCCCOc1cc2c(cc1OC)C(=O)N1CCC[C@H]1C=N2 (some centres not stated)
inactive: T-47D breast 11.4%
active: BT-549 breast -71.4% | MDA-MB-435 melanoma -58.1% | SW-620 colon -21.9% | MCF7 breast 5.25% | HCT-116 colon 8.33% | HCC-2998 colon -67.3% | KM12 colon -22%

O=c1nc(-c2ccccc2)c2cc(-c3ccc(C(F)(F)F)nc3)ccc2[nH]1
inactive: T-47D breast 95.3% | BT-549 breast 99.3% | MDA-MB-435 melanoma 104% | SW-620 colon 101% | MCF7 breast 86.8% | HCT-116 colon 92.4% | HCC-2998 colon 105% | KM12 colon 91.1%

COc1ccc(Nc2ncccc2/C=C/C(=O)c2cc(OC)c(OC)c(OC)c2)cc1
active: T-47D breast -4.22% | BT-549 breast -35% | MDA-MB-435 melanoma -35.8% | SW-620 colon -68.3% | MCF7 breast -61.3% | HCT-116 colon -50.2% | HCC-2998 colon -75.9% | KM12 colon -87.5%

CN1CCN(Cc2ccc(NC(=O)c3cncc(C#Cc4cnc(N)c5ccc(F)cc45)c3)cc2C(F)(F)F)CC1
active: SW-620 colon -64.4% | HCT-116 colon -90.9% | KM12 colon 7.82%
inactive: T-47D breast 43.5% | BT-549 breast 42% | MDA-MB-435 melanoma 19.3% | MCF7 breast 13.2% | HCC-2998 colon 34.8%

C[n+]1ccc(CCc2c[nH]c3ccccc23)cc1
inactive: T-47D breast 72.6% | BT-549 breast 98.2% | MDA-MB-435 melanoma 104% | SW-620 colon 100% | MCF7 breast 93.2% | HCT-116 colon 97.2% | HCC-2998 colon 92.6% | KM12 colon 70.8%

Cn1cc(-c2csc(-c3c[nH]c4ccc(F)cc34)n2)c2ccnc(Cl)c21
inactive: T-47D breast 24.3% | BT-549 breast 78.2% | MDA-MB-435 melanoma 88.2% | SW-620 colon 41.5% | MCF7 breast 59.5% | HCT-116 colon 61.2% | HCC-2998 colon 70.8% | KM12 colon 55.1%

COc1cc(OC)c(/C=C/C(=O)c2c(O)cc(OC)c(C3CCN(C)CC3)c2OC)c(OC)c1
active: T-47D breast -74.5% | BT-549 breast -6.55% | MDA-MB-435 melanoma -87.9% | SW-620 colon -83.8% | MCF7 breast -86.1% | HCT-116 colon -100% | HCC-2998 colon -94.5% | KM12 colon -62%

Oc1ccc(/C=C/c2ccc(O)cc2)cc1
inactive: T-47D breast 69% | BT-549 breast 18.7% | MDA-MB-435 melanoma 52.8% | SW-620 colon 65.4% | MCF7 breast 33.1% | HCT-116 colon 47% | HCC-2998 colon 96.4% | KM12 colon 45.5%

COc1ccc(/C(C)=C(\c2ccc(Cl)cc2)c2ccc(OCCN3CCCCC3)cc2)cc1
inactive: T-47D breast 48.1% | BT-549 breast 73.1% | MDA-MB-435 melanoma 58% | SW-620 colon 24.5% | MCF7 breast 20.3% | HCT-116 colon 31.9% | HCC-2998 colon 91.3% | KM12 colon 25.7%

Cc1cccc[n+]1C1c2ccccc2-c2ccccc21
inactive: T-47D breast 60.8% | BT-549 breast 86.8% | MDA-MB-435 melanoma 102% | SW-620 colon 103% | MCF7 breast 95.1% | HCT-116 colon 78.5% | HCC-2998 colon 105% | KM12 colon 101%

CN1CCN(c2ccc(NC(=O)c3cncnc3Nc3ccc(OCc4cccc(F)c4)c(Cl)c3)cc2)CC1
inactive: T-47D breast 72.9% | BT-549 breast 102% | MCF7 breast 13.4% | HCT-116 colon 17.4% | HCC-2998 colon 71.5% | KM12 colon 75.8%
active: MDA-MB-435 melanoma -72.3% | SW-620 colon -30.5%

C=CCOC(=O)C1=C(C)N(CC)C(=O)NC1c1c(Cl)n(C)c2ccccc12 (configuration not stated)
inactive: T-47D breast 91% | BT-549 breast 102% | MDA-MB-435 melanoma 98.1% | SW-620 colon 101% | MCF7 breast 98.7% | HCT-116 colon 90% | HCC-2998 colon 91.2% | KM12 colon 85.7%

COc1cnc2c(c1)C(=O)c1c-2n(CCCCl)c(=O)c2ccncc12
inactive: T-47D breast 28.9% | BT-549 breast 56.8% | MDA-MB-435 melanoma 79.2% | SW-620 colon 36.3% | MCF7 breast 17.9% | HCT-116 colon 40.4% | HCC-2998 colon 75.6% | KM12 colon 67.8%

C[C@]1(O)CC(=O)[C@]2(O)C3=C(C=C[C@]2(O)C1)C(=O)c1c(O)cccc1C3=O
inactive: BT-549 breast 45.2% | HCC-2998 colon 94.7% | KM12 colon 77.8%
active: T-47D breast -45.5% | MDA-MB-435 melanoma -79.8% | SW-620 colon -55.5% | MCF7 breast -60.2% | HCT-116 colon -32.1%

CN(C)c1ccc(/C=C(\C#N)c2cc3ccccc3[nH]2)cc1
inactive: T-47D breast 36.1% | BT-549 breast 42.4% | SW-620 colon 13.2% | MCF7 breast 19.9% | HCT-116 colon 11.5% | HCC-2998 colon 45.5% | KM12 colon 24.9%
active: MDA-MB-435 melanoma -25.4%

Cc1ccc(C(=O)c2ccc(CC(=O)N=Nc3c(O)[nH]c4ccc(Br)cc34)n2C)cc1
inactive: T-47D breast 74.5% | BT-549 breast 100% | MDA-MB-435 melanoma 98.7% | SW-620 colon 91.2% | MCF7 breast 86.9% | HCT-116 colon 86% | HCC-2998 colon 124% | KM12 colon 97.9%

COc1ccc(/C=C/C(=O)c2ccc(NC(=O)CSc3nc4c([nH]3)c(=O)n(C)c(=O)n4C)cc2)cc1OC
inactive: T-47D breast 76.9% | BT-549 breast 59% | MDA-MB-435 melanoma 88.5% | SW-620 colon 96.2% | MCF7 breast 40.7% | HCT-116 colon 59.3% | HCC-2998 colon 75.9% | KM12 colon 72.3%

CCN(CC)CCN1C(=O)c2c(c(C)c3c(oc4ccc(OC)cc43)c2C)C1=O
inactive: T-47D breast 110% | BT-549 breast 116% | MDA-MB-435 melanoma 104% | SW-620 colon 92.2% | MCF7 breast 94.8% | HCT-116 colon 83.7% | HCC-2998 colon 100% | KM12 colon 99.5%
